Rows were chosen to be rich in hits. Some 4.7% of all compounds tested hit in one or more screens of this group.
tim10-1 inh: growth inhibitors of tim10-1 mutant yeast, primary screen, luminescence, uHTS; inhibition, % at 20 µM; S. cerevisiae tim10-1 ts strain growth, BacTiter-Glo, 24 h; 330,000 tested, 2.2% active; AID 463190, 2010;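 active = inhibition of at least 40%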;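 also: mutant grown at 25 °C; 0% = DMSO wells with yeast and 100% = wells holding no yeast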
PfHsp90 yeast 2: growth inhibition of PfHsp90-expressing yeast, primary screen, antimalarial PfHsp90 inhibitor project, S. cerevisiae, BacTiter-Glo luminescence, single point, set 2; BacTiter-Glo ATP, 48 h; yeast lacking PDR1 and PDR3 efflux regulators; AID 504621, 2011; 310,000 tested, 0.32% active; inhibition, % at 9.4 µM;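 active = every replicate shows inhibition above about 80%, whatever the replicate mean, limit read from the data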;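 also: 0% = DMSO neutral controls and 100% = 20 µM radicicol positive controls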
SKKanGAS inh: S. pyogenes SKKanGAS growth inhibitors in kanamycin, primary screen, streptokinase expression inhibitor project, SKKanGAS strain, BacTiter-Glo luminescence. 6 h. inhibition, % at 7.5 µM. 300,000 tested, 1.3% active;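 active = mean replicate score, as percent of positive control median, at least 50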;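 also: strain carries kanamycin resistance gene driven by streptokinase promoter and grows in 40 µg/ml kanamycin; loss of luminescence reflects streptokinase promoter inhibition or plain growth inhibition; 0% = median of DMSO wells and 100% = positive control at its reference dose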
tim23-1 inh: growth inhibitors of tim23-1 mutant yeast, primary screen, luminescence, uHTS | S. cerevisiae tim23-1 growth, BacTiter-Glo luminescence, 24 h | inhibition, % at 20 µM | 330,000 tested, 1.3% active;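 active = growth inhibition of the mutant yeast at or above 50%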;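 also: temperature-sensitive mutant grown at 25 °C; plate controls were DMSO-treated mutant yeast for no effect and medium wells lacking yeast for full effect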
TIM10 inh: growth inhibitors of isogenic TIM10 control yeast, primary screen, counter-screen for tim10-1 yeast inhibitor project, luminescence, uHTS; 330,000 tested, 1.4% active; S. cerevisiae TIM10 strain growth, BacTiter-Glo luminescence, 24 h; inhibition, % at 10 µM;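 active = inhibition of 40% or more at the single tested concentration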;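 also: wild-type TIM10 isogenic control strain grown at permissive 25 °C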
EBI2 antag: EBI2 receptor antagonists, beta-arrestin recruitment, primary screen, cell-based, luminescence, 7a,25-OHC stimulation, uHTS. G-protein coupled receptor 183 (Homo sapiens), P32249. 7a,25-OHC stimulated. inhibition, % at 5 µM. 360,000 tested, 0.81% active; in the data active = inhibition above about 38%;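 also: enzyme fragment complementation signal reports receptor beta-arrestin coupling in cells; 0% = agonist plus DMSO wells and 100% = wells without agonist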
Target sequence (P32249 whole entry, looked up, the tested form may be a part): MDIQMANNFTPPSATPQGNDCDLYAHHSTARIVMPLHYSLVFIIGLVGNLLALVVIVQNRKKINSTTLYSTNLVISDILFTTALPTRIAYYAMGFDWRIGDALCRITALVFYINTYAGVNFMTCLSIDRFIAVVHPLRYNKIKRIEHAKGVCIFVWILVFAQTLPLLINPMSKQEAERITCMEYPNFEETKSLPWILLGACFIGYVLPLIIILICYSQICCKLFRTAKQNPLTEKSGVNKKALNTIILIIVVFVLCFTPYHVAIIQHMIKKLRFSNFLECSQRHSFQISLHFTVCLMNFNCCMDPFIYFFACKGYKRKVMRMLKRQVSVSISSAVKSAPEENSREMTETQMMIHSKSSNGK
tim10-1 conf: growth inhibitors of tim10-1 mutant yeast, confirmation, single concentration, luminescence, S. cerevisiae; shares compounds with tim10-1 inh; AID 463213, 2010; S. cerevisiae tim10-1 ts strain growth, BacTiter-Glo, 24 h; inhibition, % at 20 µM; 7,400 tested, 56% active;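 active = inhibition of yeast growth at or above a set limit in either of two repeat tests at 20 µM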;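 also: tim10-1 mutant grown at permissive 25 °C to find synthetic lethal compounds; 0% = DMSO yeast wells and 100% = medium wells without yeast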
TIM10 conf: growth inhibitors of wild-type TIM10 yeast, confirmation, counter-screen for tim10-1 synthetic lethality project, single concentration, luminescence, S. cerevisiae; shares compounds with TIM10 inh; S. cerevisiae tim10 strain growth, BacTiter-Glo luminescence, 24 h; inhibition, % at 10 µM; 4,600 tested, 63% active;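 active = inhibition of yeast growth at or above a set limit in either of two replicates at 10 µM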;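 also: this counterscreen used the strain with wild-type TIM10; 0% = yeast with DMSO and 100% = medium wells lacking yeast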
tim23-1 confirm: tim23-1 mutant yeast growth inhibitors, confirmation, luminescence, single concentration; inhibition, % at 20 µM; shares compounds with tim23-1 inh; 4,400 tested, 83% active; S. cerevisiae tim23-1 growth, BacTiter-Glo luminescence, 24 h;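 active = inhibition above about 39% in either of two replicate wells at 20 µM, limit read from the data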;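 also: temperature-sensitive tim23-1 mutant grown at 25 °C; 0% = DMSO wells with yeast and 100% = medium wells without yeast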
Active calls of the source: *.

What do the screens show for `Nc1c(Cl)cc2c(c1Oc1ccccc1)C(=O)c1ccccc1C2=O`?
tim10-1 inh: 52*; PfHsp90 yeast 2: -5; SKKanGAS inh: 6; tim23-1 inh: 66*; TIM10 inh: 54*; EBI2 antag: 10; tim10-1 conf: 20; TIM10 conf: 48*; tim23-1 confirm: 67*

What do the screens show for `Cc1ccc(C(=O)c2coc3c2C(=O)C(=O)c2ccccc2-3)cc1`?
tim10-1 inh: 93*; PfHsp90 yeast 2: 141*; SKKanGAS inh: 9; tim23-1 inh: 85*; TIM10 inh: 97*; EBI2 antag: -9; tim10-1 conf: 94*; TIM10 conf: 96*; tim23-1 confirm: 95*

What do the screens show for `O=C(NCC(O)c1ccc2ccccc2c1)c1c(F)cccc1F` (configuration not stated)?
tim10-1 inh: 8; PfHsp90 yeast 2: -21; SKKanGAS inh: 5; tim23-1 inh: 13; TIM10 inh: 5; EBI2 antag: -6

What do the screens show for `Cc1ccc(-n2ncc3c2CCCC3NC(=O)c2csnn2)cc1C` (configuration not stated)?
tim10-1 inh: 59*; PfHsp90 yeast 2: -4; SKKanGAS inh: -2; tim23-1 inh: 52*; TIM10 inh: 26; EBI2 antag: 1; tim10-1 conf: 41*; tim23-1 confirm: 43*

What do the screens show for `CCOC(=O)C1CCCN(C(=O)c2ccc3c(c2)C(C)(C)CCC3(C)C)CC1` (configuration not stated)?
EBI2 antag: 8

How did CC(=O)c1cccc(NC(=S)NC(=O)c2ccccc2)c1 do in these assays?
tim10-1 inh: 31; PfHsp90 yeast 2: 19; SKKanGAS inh: -18; tim23-1 inh: 33; TIM10 inh: -7; EBI2 antag: -2

What do the screens show for `Oc1cc2c(cc1C(c1ccc(Cl)c(Cl)c1)N1CCCC1)OCO2` (configuration not stated)?
tim10-1 inh: 50*; PfHsp90 yeast 2: 10; SKKanGAS inh: -3; tim23-1 inh: 63*; TIM10 inh: 33; EBI2 antag: 6; tim10-1 conf: 39*; tim23-1 confirm: 45*

Results for COc1ccccc1C(=O)Nc1cccc2cccnc12 ?
tim10-1 inh: 48*; PfHsp90 yeast 2: -5; SKKanGAS inh: -1; tim23-1 inh: 72*; TIM10 inh: 35; EBI2 antag: 1; tim10-1 conf: 42*; tim23-1 confirm: 72*

Results for Cc1onc(-c2c(Cl)cccc2Cl)c1COC(=O)c1ccc(Cl)cc1 ?
tim10-1 inh: -19; PfHsp90 yeast 2: 6; SKKanGAS inh: 0; tim23-1 inh: -6; TIM10 inh: -35; EBI2 antag: 15

How did NN(Cc1ccccc1)C(=S)Nc1ccc(Cl)c(Cl)c1 do in these assays?
tim10-1 inh: 41*; PfHsp90 yeast 2: 6; SKKanGAS inh: 29; tim23-1 inh: 71*; TIM10 inh: 50*; EBI2 antag: -11; tim10-1 conf: 66*; TIM10 conf: 51*; tim23-1 confirm: 69*

What do the screens show for `O=[N+]([O-])c1ccccc1OCCCOc1cccc2cccnc12`?
tim10-1 inh: 14; PfHsp90 yeast 2: -17; SKKanGAS inh: -1; tim23-1 inh: 41; TIM10 inh: 17; EBI2 antag: -2

What do the screens show for `CCOc1cccc(NC(=O)/C(C#N)=C\c2cccnc2)c1`?
tim10-1 inh: 61*; PfHsp90 yeast 2: 1; SKKanGAS inh: -3; tim23-1 inh: 81*; TIM10 inh: 52*; EBI2 antag: 27; tim10-1 conf: 40*; TIM10 conf: 48*; tim23-1 confirm: 79*

What do the screens show for `CCCCNc1c(-c2ccc(SC(C)CC)cc2)nc2ccccn12` (configuration not stated)?
tim10-1 inh: 48*; PfHsp90 yeast 2: 41; SKKanGAS inh: 78*; tim23-1 inh: 59*; TIM10 inh: 45*; EBI2 antag: -27; tim10-1 conf: 55*; TIM10 conf: 35*; tim23-1 confirm: 63*

What do the screens show for `CCC(CC)Nc1ccc(C(CC(N)=O)NC(=O)Cc2cccc3ccccc23)cc1[N+](=O)[O-]` (configuration not stated)?
tim10-1 inh: 3; PfHsp90 yeast 2: -5; SKKanGAS inh: 3; tim23-1 inh: -23; TIM10 inh: 5; EBI2 antag: 2

How did O=C(N/N=C/C=C/c1ccccc1)c1cccs1 do in these assays?
tim10-1 inh: -2; PfHsp90 yeast 2: 15; SKKanGAS inh: 11; tim23-1 inh: 42; TIM10 inh: 33; EBI2 antag: 5

Results for CC(C)c1ccc(NC(=O)C2CSC3(C)CCC(=O)N23)cc1 (configuration not stated) ?
tim10-1 inh: 29; PfHsp90 yeast 2: -8; SKKanGAS inh: 2; tim23-1 inh: 32; TIM10 inh: 20; EBI2 antag: -3

Results for CC1CCC/C=C/C(=O)c2c(O)cc(O)cc2CC(=O)O1 (configuration not stated) ?
tim10-1 inh: 54*; PfHsp90 yeast 2: -22; SKKanGAS inh: -1; tim23-1 inh: 53*; TIM10 inh: 40*; EBI2 antag: -8; tim10-1 conf: 49*; TIM10 conf: 51*; tim23-1 confirm: 54*

Results for CCOC(=O)c1nnn(-c2ccccc2)c1C ?
tim10-1 inh: 10; PfHsp90 yeast 2: -10; SKKanGAS inh: -5; tim23-1 inh: 11; TIM10 inh: 7; EBI2 antag: -3

Results for Cc1ccc(-c2cc(C(=O)Nc3sc4c(c3C(=O)NCc3ccco3)CCC4)[nH]n2)c(O)c1 ?
tim10-1 inh: -1; PfHsp90 yeast 2: -9; SKKanGAS inh: 11; tim23-1 inh: 4; TIM10 inh: 13; EBI2 antag: 18

Results for O=C(c1ccccc1)c1cccc(NC(=O)c2ccc(Br)o2)c1 ?
tim10-1 inh: 45*; PfHsp90 yeast 2: -10; SKKanGAS inh: -5; tim23-1 inh: 53*; TIM10 inh: 75*; EBI2 antag: 3; tim10-1 conf: 36*; TIM10 conf: -13; tim23-1 confirm: 77*
